Screen size: about 69,000 compounds; about 8,600 (12%) showed an effect of 50% or more. What follows is part of a selection rich in strong results, with near analogues and random picks from the rest.
Tested on: Plasmodium berghei
Assay: Screen against P. berghei liver stage (PbLuc), transformed with Luciferase, at 10uM
Format: functional, HepG2
Details: tested at 10 uM

Row | SMILES | INHIBITION [%]
1 | c1cnc(NCC2Cn3nnc(-c4ccsc4)c3CO2)nc1 (configuration not stated) | 45.1
2 | CCC(NC1CCCC1)c1ccc(S(C)(=O)=O)cc1 (configuration not stated) | 22.1
3 | CCCc1noc(C(C)S(=O)(=O)Cc2nc(C3CC3)no2)n1 (configuration not stated) | 22.2
4 | Cc1cnc(C(=O)N2C[C@H]3CN(Cc4cccs4)C[C@H]3C2)cn1 | -18.2
5 | Cc1[nH]ncc1C(=O)N1CCCC(c2cc(C(F)(F)F)[nH]n2)C1 (configuration not stated) | 24
6 | OC(CN1CCN(Cc2ccccc2)CC1)C1CC1 (configuration not stated) | -20.5
7 | COCc1ccc(C(=O)N2CCCN(Cc3cscn3)CC2)cc1 | 27.4
8 | Cc1cc(C)nc(NCCC(=O)Nc2ccc(Cn3cncn3)cc2)n1 | 55.1
9 | CC(C)CCn1cc(C(C(=O)O)N2CCC(N3CCSCC3)CC2)cn1 (configuration not stated) | 3.06
10 | O=C(c1cc(-n2cnnn2)ccc1Cl)N1CCOCC1 | 30.8
11 | O=C([C@@H]1CCS(=O)(=O)[C@@H]2CN(c3ncccn3)C[C@@H]21)N1CCOCC1 | 23.1
12 | CCOc1cccc(C(=O)N2CCC(c3n[nH]c(C4CC4)n3)CC2)c1 | 11.2
13 | c1ccc2oc(CN3CCCCC3Cn3cncn3)nc2c1 (configuration not stated) | 55.4
14 | Cc1cccc(OCCC(=O)NC(C)c2nnc3n2CCC3)c1 (configuration not stated) | 26.4
15 | Cn1ncc2c(=O)[nH]c(CN(Cc3ccco3)C3CCCC3)nc21 | 54.3
16 | CC(C)(C)C(=O)c1ccsc1NC(=O)CCNC(=O)c1ccco1 | 75.8
17 | CN(C)c1cc(C(=O)N2CCN(c3nccs3)CC2)ccn1 | -43.9
18 | O=C(Cn1nc(Br)nc1Br)N1CCCC1 | 27.4
19 | Cn1cc(CNC2CCc3c(ccc(=O)n3Cc3ccncc3)C2)cn1 (configuration not stated) | 42.1
20 | CCOc1ccc(S(=O)(=O)N(CCOC)Cc2ccoc2)cc1F | -17.7
21 | CNC(=O)c1cnc(/C=C/c2cc(OC)c(OC)c(OC)c2)s1 | 53.5
22 | Cc1ccc(C(=O)N2CCC(Oc3cccc(C)c3C)CC2)c(=O)[nH]1 | 45.5

Row | SMILES | INHIBITION [%]
23 | O=C(c1cscn1)N1CC[C@@H]2[C@@H]1CCN2CC1CCOC1 (some centres not stated) | 49.4
24 | Cc1n[nH]c(C)c1-c1cc(-c2ccc[nH]2)nc(N)c1C#N | 7.22
25 | Cc1nc(N2CCC(O)(c3ccc(F)cc3)CC2)c2c(C)nn(C)c2n1 | 51.2
26 | Clc1cnccc1NCc1cccc(COC2CCOCC2)c1 | 79.7
27 | c1ccc(OCCN2CCC(c3nnc(-c4cccnc4)o3)CC2)cc1 | 20.8
28 | CC1CCC(NC(=O)c2nn(C)cc2I)CC1 (configuration not stated) | -32.5
29 | CS(=O)(=O)N1CCN(c2ccnc(N3CCCC3)n2)CC1 | 50.8
30 | Cc1ccc(N2CC[C@H]3C[C@H](C(=O)NCc4ccco4)O[C@H]3C2)nn1 | 14.5
31 | COc1ccc2[nH]cc(-c3ccnc(NC4CCCC4)n3)c2c1 | 90.1
32 | CCc1nnc2n1CCN(C(=O)c1ccc3c(c1)[nH]c(=O)n3C)C2 | 8.38
33 | Cc1nc(-c2ccco2)ccc1C(=O)N1CCn2c(C)nnc2C1 | -17.6
34 | Cc1cc(CN2CC[C@H]3C[C@H](C(=O)Nc4cccnc4C)O[C@@H]3C2)no1 | 48.6
35 | O=C(CCC(=O)N1CCC(Oc2ncccc2Br)CC1)c1ccccc1 | 45
36 | COc1ccc(CN2CCC3(CC2)CN(c2ccccn2)CCO3)cc1 | 26.4
37 | CS(=O)(=O)NCc1cc(=O)n2c(n1)CN(Cc1ccco1)CCC2 | 52.3
38 | Cc1nc2c(c(NCCNC(=O)C(C)C)n1)Cc1ccccc1OC2 | -0.55
39 | CC(C)CNC(=O)c1c(-n2cnnn2)sc2c1CCCC2 | 68.1
40 | O=c1[nH]c(CCN2CCCCC2Cn2cccn2)nc2ccccc12 (configuration not stated) | 36.1
41 | CC(=O)N1CCC(c2nc3ccc(NC4CCC4)cn3n2)CC1 | 9.51
42 | c1cnc(-c2nc(CN3CCCC(N4CCCC4)C3)cs2)nc1 (configuration not stated) | -16.817
43 | COc1ccccc1C1CCCN1CC(=O)N1CCC(C(N)=O)CC1 (configuration not stated) | 34
44 | COc1nn(C)c2c1CCCN(C(=O)c1ccc3c(c1)OCO3)C2 | 20.9

Row | SMILES | INHIBITION [%]
45 | CS(=O)(=O)NCc1cnc2n1CCN(Cc1ccsc1)CC2 | 30.1
46 | Cc1ccc(Cl)cc1N1CCC(CNC(=O)CCn2ccnc2)C1 (configuration not stated) | 31.8
47 | CS(=O)(=O)CCN1CCCC1c1noc(C2CC2)n1 (configuration not stated) | -38.2
48 | CCN1c2ccc(-c3cncn3CC(=O)NC(C)(C)C)cc2CC1C (configuration not stated) | 59.3
49 | CCOc1ccc(Cl)c(C(=O)NCCC(=O)Nc2ccncc2)n1 | -0.44
50 | CC(C)N1CCCC(c2cc(C(F)(F)F)nc3nccn23)C1 (configuration not stated) | 3.03
51 | Cc1ccc(S(=O)(=O)N(CC(N)=O)CC(C)C)cc1C | -14.2
52 | COc1c(C(=O)N2CCNC(=O)C2)cnc2c1c(C)nn2C | -25.1
53 | CCOc1c(C(N)=O)cn(C)c1-c1nc2cc(NC(C)=O)ccc2n1C | 44.3
54 | COC[C@@]12CC[C@@H](N3CCOCC3)C[C@H]1CCN(c1nc(CO)cs1)C2 | 15.8
55 | Cc1cc(C2CCCN2Cc2ccc(S(=O)(=O)N3CCCC3)o2)on1 (configuration not stated) | 19.2
56 | CC1CCCN(C(=O)c2ccc(-c3ccco3)o2)C1 (configuration not stated) | -22.2
57 | Cn1c(-c2ccc(F)cc2)cn2cc(C(=O)N3CCC(N)C3)nc2c1=O (configuration not stated) | 24.4
58 | c1cc(CN2CCC3(CC2)COC(COCC2CC2)C3)co1 (configuration not stated) | -17.1
59 | N#Cc1cccc(CN(CC(=O)N2CCCC2)CC2CCCO2)c1 (configuration not stated) | -4.91
60 | COCC(=O)N1CCC(c2cncc(-c3cccc(F)c3)n2)CC1 | 8.72
61 | CN(Cc1ccco1)C(=O)[C@H]1CSCN1C(=O)OC(C)(C)C | 29.6
62 | COc1ncccc1CN1C[C@@H]2C[C@@H](C(=O)NCC3CC3)N(C)[C@@H]2C1 | 27.2
63 | Cc1cc2c(=O)n3c(nc2s1)CCN(Cc1cnn(C)c1C)CC3 | 24.5
64 | OCc1cn(Cc2cccc(F)c2)nn1 | 28.5
65 | Cc1nc(N(C)C2CCCCC2)ncc1C(C)NC(=O)c1cscn1 (configuration not stated) | 59.2
66 | CCC(CC)(CNC(=O)OC(C)(C)C)NC(=O)C1CC1 | -120

Row | SMILES | INHIBITION [%]
67 | O=C(NCC(O)c1ccc(F)c(F)c1)c1cccnc1O (configuration not stated) | 36.8
68 | CCOc1ccccc1C(=O)NCc1nncn1C1CC1 | 11.4
69 | Cc1cc(CN2C[C@@H]3COC[C@]3(CNC(=O)c3ccsc3)C2)no1 | -2.25
70 | CCCS(=O)(=O)CC(=O)Nc1cc(CC(C)(C)C)n[nH]1 | -45.9
71 | CC(C)n1nc2c(cc1=O)CN(CC(=O)N(C)c1nccs1)CC2 | 17.1
72 | CCC[C@@H]1CN(C(=O)c2cc(-c3cccs3)n(C)n2)C[C@H]1NS(C)(=O)=O | 18.8
73 | Cc1ccc(C(=O)N2CCCC(NC(=O)C(C)C)C2)c(O)c1 (configuration not stated) | 54.4
74 | Cn1ccc(C(=O)N2CCC[C@]3(C[C@@H](OCc4ccccn4)CO3)C2)n1 | 40.9
75 | CCc1nc2ccccc2n1C(CC)C(=O)N(C)Cc1noc(C)n1 (configuration not stated) | 31.1
76 | Cc1nnc([C@@]23CCO[C@@H]2CCN(Cc2nccs2)C3)o1 | 37.6
77 | C=C(C)CN1CCC(NC(=O)c2scnc2C)CC1 | -6.44
78 | Cc1cc(CN2CCN(C(=O)NC(C)c3cccs3)CC2)on1 (configuration not stated) | 38.9
79 | NCCc1cn(Cc2ccccn2)c2ccccc12 | -18.2
80 | Cc1cc(F)ccc1-c1ccccc1CC1CNCCNC1=O (configuration not stated) | 71.2
81 | C[C@]1(O)CN(CCC(N)=O)CC[C@@H]1Oc1cccc(F)c1 | 53
82 | Cc1nc(CN2CCN(C)C(=O)C23CCN(C(C)C)CC3)cs1 | 32.5
83 | CCS(=O)(=O)N1CCc2ccc(NC(=O)NCc3ccccc3)cc21 | -23.5
84 | CC(C)(C)c1ccc(S(=O)(=O)CCNC(=O)c2cnccn2)cc1 | 26.8
85 | Cc1cccnc1[C@H](C)NC(=O)c1cccc(CC2CCNCC2)c1 | 15
86 | CCCNCc1ccc(-c2cc(N)nc3[nH]ccc23)cc1 | 19.7
87 | COc1ccnc(NC(=O)CSCc2cccnc2)c1 | 36.9
88 | Fc1cnc(N2CC[C@@H]3CN(Cc4ccncc4)CCO[C@@H]3C2)nc1 | 8.85

Row | SMILES | INHIBITION [%]
89 | CC(=O)N1CCN(c2nc(C(F)(F)F)nc3sc(C)c(C)c23)CC1 | 34.4
90 | O=C(NCCC1CCCCO1)c1coc(COc2ccc(F)cc2)n1 (configuration not stated) | 77.8
91 | CC(=O)NCCNC(=O)C1(N2CCCCC2)Cc2ccccc2C1 | -46.4
92 | Cc1cnn(CC2CCCCN2C(=O)c2ccc(N(C)C)nc2)c1 (configuration not stated) | -4.16
93 | O=C(CCCc1ccccn1)N1CCCC1c1noc(C2CC2)n1 (configuration not stated) | 0.411
94 | O=C(C1CCCN(Cc2ccccc2)C1)N1CCc2sccc2C1 (configuration not stated) | 48.8
95 | CC[C@@H]1N(CC2CCOCC2)CCC[C@]12CCC(=O)N2 | 49.7
96 | O=C(c1ccc(F)cc1)N1CC[C@H]2[C@H]1CCN2CC1CC1 | -12.2
97 | Cc1ccc(CN2CC[C@H]3C[C@H](c4nc(C5CC5)cs4)O[C@@H]3C2)o1 | 21.3
98 | Cc1nnc(NC(=O)CCc2c(C)nn3cnnc3c2C)s1 | 16.6
99 | CC(C)CNC(=O)NC(=O)CNc1ccccc1SCC(C)C#N (configuration not stated) | -7.9
100 | CCC(CC)(CNC(=O)OC(C)(C)C)NC(=O)C1CCOCC1 | -50.8
101 | COC(=O)[C@H](C)NC(=O)c1nc(C2CC2)n(-c2ccccc2Cl)n1 | -20.8
102 | Cc1ccc(Cl)c(NC(=O)NC2(C)CCOC2)c1 (configuration not stated) | 24.8
103 | Nc1cc(N2CCC(c3cc(Cc4ccccc4)n[nH]3)CC2)ccn1 | 75.4
104 | COC1CCN(C(=O)Nc2cc(C(F)(F)F)c[nH]c2=O)CC1 | -111
105 | O=c1c2cccc(C(F)(F)F)c2ncn1C1CCNC1 (configuration not stated) | 53.6
106 | CNc1cc(N2CCC(O)(CNC(=O)c3ccc(C)nc3)C2)ncn1 (configuration not stated) | 12.3
107 | Cc1ccc(N2CCC3(CCC(=O)N3Cc3ccncc3)CC2)nn1 | 3.17

— ChEMBL document CHEMBL4513216, “Probing the Open Global Health Chemical Diversity Library for Multistage-Active Starting Points for Next-Generation Antimalarials” (ACS Infect Dis, 2020)
